# From PubChem
# Compounds with a hit are over-represented: about 8.5% of the library has one in this group of screens.
# RGS12 GoLoco inh – qHTS Assay for Inhibitors of RGS12 GoLoco Motif Activity (Red Fluorophore); actives 0.44% (n = 230,000); Gai1:RGS12 GoLoco peptide FP, rhodamine, 10 min; Guanine nucleotide-binding protein G(i) subunit alpha-1 (Homo sapiens), P63096; AID 880, 2007; Potency, µM (top dose mostly 61.6 µM), inactives show at the highest dose activity, negative = inhibition, most hits filed as inhibitors; active = well fitted inhibition curve with a large enough effect, not every such curve was filed as active; inactive = no such curve, though single readings can be large or run the other way; note: potency is the fitted concentration of half-maximal effect; nearly all actives have a fitted effect of over 30% in size
# Sfp inh – qHTS Assay for Inhibitors of Bacillus subtilis Sfp phosphopantetheinyl transferase (PPTase). 4'-phosphopantetheinyl transferase ffp (Bacillus subtilis), Q9F4F7. Biochemical Sfp PPTase activity, qHTS. Potency, µM, for inactives: largest response in the series, negative = inhibition, most hits filed as inhibitors. actives 3.5% (n = 310,000); active = well fitted curve in the direction sought with a large enough effect; inconclusive = small, poorly fitted or top-dose-only effect, or another doubt; inactive = no such curve, though single readings can be large; an effect the other way counts as inactive or inconclusive;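 note: the enzyme is Sfp with the accession as filed and its product quenches rhodamine fluorescence; potency is the fitted concentration of half-maximal effect; 0% = enzyme reaction without inhibitor and -100% = no enzyme wells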
#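 Step 1, compound plus 15 nM Sfp-PPTase, 15 min, room temperature. Step 2, add rhodamine-CoA (5 uM) and BHQ-2-YbbR (12.5 uM). Step 3, read 525/598 nm fluorescence at 0 and 30 min.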
# NPSR antag – qHTS Assay for Antagonists of the Neuropeptide S Receptor: cAMP Signal Transduction; Q6W5P4; CHO-NPSR cells, cAMP TR-FRET, antagonist mode; Potency, µM (titrated, usually from 38.3 µM), for inactives: at the top dose activity change, negative = inhibition, actives largely listed as inhibitors; actives 1% (n = 220,000); active = well fitted curve in the direction sought with a large enough effect; inconclusive = small, poorly fitted or top-dose-only effect, or another doubt; inactive = no such curve, though single readings can be large; an effect the other way counts as inactive or inconclusive; note: potency is the fitted concentration of half-maximal effect; nearly all actives have a fitted effect of over 50% in size
# FBPA coupling cs – qHTS Assay for Inhibitors of Fructose-1,6-bisphosphate Aldolase from Giardia Lamblia: Coupling assay counterscreen. coupling enzyme system counterscreen, AmpLite Red fluorescence. activity change, negative = inhibition, % at 58.2 µM, hits read low. actives 0.67% (n = 290,000); in the data active = activity change below about -30%
#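 Final compound at 57.5 uM, incubated 10 min at RT with coupling enzyme reagent (glyceraldehyde-3-phosphate), then 20 min with substrate and AmpLite Red detection. Fluorescence read at 525/598 nm; tests interference with the coupling assay, not aldolase inhibition.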
# ALDH1A1 block – qHTS Assay for Inhibitors of Aldehyde Dehydrogenase 1 (ALDH1A1); Aldehyde dehydrogenase 1A1 (Homo sapiens), P00352; Purified ALDH1A1, NADH fluorescence, propionaldehyde substrate; Potency, µM (highest dose often 75.3 µM), without a hit: at the top dose activity, negative = inhibition, hits mostly inhibitors; actives 7.3% (n = 220,000);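 note: potency is the fitted concentration of half-maximal effect; plate controls were no enzyme wells and a reference inhibitor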
# Target sequence (P00352 whole entry, looked up): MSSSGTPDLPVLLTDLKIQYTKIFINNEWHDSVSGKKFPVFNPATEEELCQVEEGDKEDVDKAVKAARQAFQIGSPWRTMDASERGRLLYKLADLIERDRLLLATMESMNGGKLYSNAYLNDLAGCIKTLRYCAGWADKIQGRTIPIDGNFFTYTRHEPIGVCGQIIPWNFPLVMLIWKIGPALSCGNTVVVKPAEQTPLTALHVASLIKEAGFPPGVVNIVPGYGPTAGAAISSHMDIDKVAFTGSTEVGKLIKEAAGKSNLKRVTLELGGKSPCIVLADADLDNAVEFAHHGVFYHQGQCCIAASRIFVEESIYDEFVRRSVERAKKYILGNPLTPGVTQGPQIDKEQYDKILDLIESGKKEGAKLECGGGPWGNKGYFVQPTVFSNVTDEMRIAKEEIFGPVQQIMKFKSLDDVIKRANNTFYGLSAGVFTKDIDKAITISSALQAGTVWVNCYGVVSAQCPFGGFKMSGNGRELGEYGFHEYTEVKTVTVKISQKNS
# KDM4E inh – qHTS Assay for Inhibitors of Human Jumonji Domain Containing 2E (JMJD2E) | JMJD2E catalytic domain, FDH-coupled NADH fluorescence (FDH is formaldehyde dehydrogenase) | AID 2147, 2009 | actives 1.6% (n = 230,000) | Potency, µM (top dose mostly 57.1 µM), for inactives: at the highest dose activity change, negative = inhibition, hits mostly inhibitors | Lysine-specific demethylase 4E (Homo sapiens), B2RXH2;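 note: potency is the fitted concentration of half-maximal effect; 0% = wells with enzyme and -100% = buffer wells without enzyme; nearly all actives have a fitted effect of over 50% in size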
# Starred values were filed as active, the others as inactive; u = inconclusive; x = no result given; [ ] = dose if it differs, or a comment. Unless noted, calls come from the whole dose curve; as a rule, active = well fitted inhibition curve with a large enough effect (not every such curve was filed as active); inconclusive = small, poorly fitted or top-dose-only effect, or another doubt; inactive = no such curve, though single readings can be large or run the other way. Unless noted, % is set by controls: 0 for no effect and ±100 for the full control effect.
SMILES,RGS12 GoLoco inh,Sfp inh,NPSR antag,FBPA coupling cs,ALDH1A1 block,KDM4E inh
Nc1ncnc2c1ncn2[C@@H]1O[C@H](COP(=O)(O)OP(=O)(O)OP(=O)(O)OP(=O)(O)OC[C@@H]2O[C@H](n3cnc4c(N)ncnc43)[C@@H](O)[C@H]2O)[C@@H](O)[C@H]1O,-8.8%,11.8%,x,x,u,x
Cc1nc2cc(NC(=O)COc3ccc(C#N)cc3)ccc2n1-c1ccccc1,56.8%,-4.3%,u,4.6,11.2µM*,3.7%
Cn1c(-c2ccc(Cl)cc2)cnc1NCc1cc2c(cc1[N+](=O)[O-])OCO2,2.2%,u,-45.1%,-0.9,14.1µM*,u
Cn1nc(-c2ccc(Cl)cc2)c2cc(C(=O)NCCCN3CCCC3)sc21,26.9%,-7.0%,10µM*,0.3,u,u
CCOC(=O)/C(C#N)=C1/C=CN(Cc2ccccc2)C=N1,3.2%,4.8%,-2.3%[46.1 µM],1.7,-13.9%,u
O=c1c2ccccc2c(C=Nc2ccccc2O)c(O)n1-c1nccs1,15.4%,9.9%,47.3%,0.5,x,-3.5%
NNC(=S)NCc1cccnc1,2.8%,63.1µM*,12.2%,-0.2,u,5.6%
NC(=O)NNc1ncc(C(F)(F)F)cc1Cl,12.8%,50.1µM*,8.1%,2.2,u,3.5%
Cc1ccccc1C(=O)NCCCNC(=O)c1ccccn1,x,12.7%,x,-0.5,x,x
COc1ccc(C)cc1NC(=O)CSc1ccc(-c2ccccn2)nn1,x,-3.2%,x,x,x,x
Cc1ccc(-c2c(C(=O)N3CCOCC3)oc(=O)c3ccccc23)cc1,-21.8%,8.6%,-13.9%[46.1 µM],1.3,1.58µM*,-7.0%
COC(=O)c1c(NC(=O)c2ccco2)sc(C(=O)N2CCCC2)c1C,8.3%,13.9%,-27.0%[46.1 µM],3.0,14.1µM*,3.4%
COc1cccc(S(=O)(=O)NCc2ccc(C(=O)NCC3CCCO3)cc2)c1 (stereo not given),1.6%,-7.7%,2.9%[46.1 µM],1.3,14.1µM*,0.0%
COc1ccc(CCN(C)C(=O)c2ccc(OCC(=O)N3CCOCC3)c(OC)c2)cc1OC,x,10.8%,x,x,x,x
CC(C)CCn1c(SCc2ccc(Cl)cc2)nc2c1c(=O)[nH]c(=O)n2C,-21.2%,44.7µM*,-29.2%[46.1 µM],1.8,11.2µM*,-2.5%
CC(CN1CCCCC1)OC(=O)/C=C/c1ccccc1 (stereo not given),x,-12.6%,x,2.8,x,x
CCOc1ccc(NC(=O)C(C)Sc2nnc(C)n2C)cc1 (stereo not given),4.0%,10.5%,-3.6%[46.1 µM],-0.7,2.3%,-1.4%
COc1ccc(CCNC(=O)CC2SC(=NCCc3ccccc3)NC2=O)cc1OC (stereo not given),12.8%,-7.4%,1.0%,0.4,14.1µM*,-2.6%
CCN(CC)S(=O)(=O)c1ccc(Cl)c(C(=O)Oc2cccnc2)c1,-1.2%,-4.1%,-9.8%[46.1 µM],1.0,14.1µM*,7.2%
O=C(c1cnc(N2CCN(c3ncccn3)CC2)c2ccccc12)N1CCN(c2ncccn2)CC1,-2.2%,0.2%,-16.8%[46.1 µM],2.7,u,-9.8%
O=C(CSCc1ccccc1)Nc1ccc(F)cc1F,47.4%,10.6%,-0.7%,0.0,23.8µM*,0.5%
COC(=O)c1cccc(-n2c(C)cc(C=O)c2C)c1C,-0.6%,2.8%,10.8%,-0.9,0.631µM*,0.0%
Cc1cccc(C)c1OCC(=O)N(Cc1ccc(N(C)C)cc1)C1CCS(=O)(=O)C1 (stereo not given),1.0%,2.1%,9.4%,2.1,x,-2.8%
O=C(CCNS(=O)(=O)c1cccc2nonc12)NCCc1ccc(Cl)cc1,-4.5%,3.4%,-16.1%[46.1 µM],0.2,20µM*,-10.2%
O=C1/C(=C/c2ccco2)SC(=S)N1CC1CCCO1 (stereo not given),75.4%,17.8µM*,57.4%,-13.0,x,11.2µM*
SMILES,RGS12 GoLoco inh,Sfp inh,NPSR antag,FBPA coupling cs,ALDH1A1 block,KDM4E inh
CSc1nc(C)cc(Oc2ccccc2)n1,-3.5%,0.8%,11.3%,-1.8,6.7%,5.7%
O=C(CCCl)N1CCCC2(CCCCC2)C1,10.8%,13.6%,0.1%,0.7,x,1.1%
CSc1ccc(C(=O)C2CCCN(C(=O)c3ccsc3)C2)cc1 (stereo not given),12.4%,5.1%,-25.5%,3.8,5.01µM*,2.1%
O=C(N/N=C/c1cn(-c2ccccc2)nc1-c1cccnc1)c1cccnc1,-1.8%,24.0%,-25.9%,0.2,0.4%,-7.3%
CCN1CCN(CCNC(=O)c2ccc(/C=C3\Sc4ccccc4N(Cc4ccccc4F)C3=O)cc2)CC1,5.7%,79.4µM*,9.3%,0.7,u,u
Cc1cc(=O)oc2cc(OCC(=O)Nc3ccc(CN4CCOCC4)cc3)c(Cl)cc12,x,1.2%,x,-0.3,x,x
CCCOc1ccc2oc(=O)c3c(c2c1)CCCN3C(=O)CN1CCN(c2ncccn2)CC1,x,13.6%,-20.9%[46.1 µM],-1.5,2.82µM*,3.5%
CNS(=O)(=O)c1cccc(C(=O)OCC(=O)Nc2sc3c(c2C#N)CCCCC3)c1,x,-3.9%,u,10.7,25.1µM*,-1.0%
CC(=O)C12CCCCC1CC1[C@@H]3CC(C)C4=CC(=O)CC[C@]4(C)C3CC[C@@]12C (stereo not given in full),x,-18.9%,x,0.7,x,x
COc1cc(C(=S)N2CCC(C(N)=O)CC2)ccc1O,-2.8%,20µM*,-8.7%[46.1 µM],3.0,10µM*,10.2%
CC(C)(O)C(O)COc1c2ccoc2cc2oc(=O)ccc12 (stereo not given),7.2%,4.7%,18.5%,1.0,-6.6%,u
COCCN(C(=O)CSc1nnc(-c2cccc(F)c2)n1N)c1c(N)n(CC(C)C)c(=O)[nH]c1=O,x,8.1%,x,x,x,x
CCOC(=O)CNC(c1ccccc1)c1cc(Br)ccc1NC(=O)OCC (stereo not given),18.4%,7.4%,u,-1.1,5.3%,-2.9%
COc1ccc(NS(=O)(=O)c2cccc(C(=O)NNC(=O)CNC(=O)c3cccc(C)c3)c2)cc1,x,29.6%,x,5.3,x,x
CCN(CC)C(=O)COc1coc(CN2CCN(c3ccccc3)CC2)cc1=O,x,13.3%,x,x,x,x
CC(/C=C1\N=C(SCc2ccccc2)SC1=O)=C\c1ccccc1,23.5%,-10.3%,1.1%,0.7,22.4µM*,-24.9%
O=C(NCCN1CCOCC1)c1c(Cl)cccc1Cl,x,16.5%,x,-3.9,x,x
